The list is not random: actives were taken first. Their share in the collection is about 11%.
IMPase inh: membrane-permeable compound that blocks inositol monophosphatase. P97697. CHO-M1 cells, IP1 accumulation, HTRF TR-FRET ratio. inhibition (IP1 accumulation), % at 46.1 µM. 120,000 tested, under 10 active. AID 901; active means well fitted curve in the direction sought with a large enough effect in the signal ratio, not every such curve was filed as active; inconclusive means small, poorly fitted or top-dose-only effect, or a change in a side signal; inactive means no such curve, though single readings can be large or run the other way; the % refers to the signal ratio;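 further: cells stimulated with carbachol in lithium chloride buffer; higher means more IMPase inhibition seen as more IP1 and lower FRET ratio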
Target sequence (P97697 whole entry, looked up): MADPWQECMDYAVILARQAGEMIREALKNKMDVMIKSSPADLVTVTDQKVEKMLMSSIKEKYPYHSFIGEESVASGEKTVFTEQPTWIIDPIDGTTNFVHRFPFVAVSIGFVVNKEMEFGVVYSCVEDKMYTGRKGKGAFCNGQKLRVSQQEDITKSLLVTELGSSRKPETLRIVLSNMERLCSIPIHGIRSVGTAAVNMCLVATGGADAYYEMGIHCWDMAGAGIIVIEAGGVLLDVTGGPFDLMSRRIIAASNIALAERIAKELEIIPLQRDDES
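Cellular IMPase inhibition is scored as a rise in cytosolic IP1, detected by competitive TR-FRET between d2-labelled IP1 and a europium anti-IP1 antibody. M1-expressing CHO cells were stimulated with carbachol for 30 min at 37C, with lithium (50 mM LiCl) present in the buffer.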
HPGD block: inhibitors of human 15-hydroxyprostaglandin dehydrogenase (HPGD). Potency, µM, actives largely listed as inhibitors. hit rate 4.3% among 150,000. P15428. AID 894. purified HPGD, NADH fluorescence kinetic, PGE2 substrate
Target sequence (P15428 whole entry, looked up): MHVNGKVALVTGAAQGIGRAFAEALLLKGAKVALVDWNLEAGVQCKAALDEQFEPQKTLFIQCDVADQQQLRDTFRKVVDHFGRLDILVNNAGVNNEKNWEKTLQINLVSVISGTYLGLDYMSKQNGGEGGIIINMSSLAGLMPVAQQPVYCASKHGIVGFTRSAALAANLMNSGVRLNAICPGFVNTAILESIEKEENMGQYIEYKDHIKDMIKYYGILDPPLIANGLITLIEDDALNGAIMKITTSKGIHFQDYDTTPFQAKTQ
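20 nM HPGD preincubated 15 min at room temperature with compound in 50 mM Tris-HCl pH 8, 0.01% Tween 20. Started with 1 mM NAD+ and 30 uM prostaglandin E2; NADH fluorescence (360/450 nm) read 5 times over 30-s intervals, last minus first.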
IMPase Li inh: cell-permeable IMPase inhibitors with lithium potentiation; CHO-M1 cells, IP1 TR-FRET (IP-One), carbachol + lithium; Potency, µM (highest dose often 59.4 µM), hits mostly inhibitors; hit rate 0.35% among 210,000; AID 1457; active means well fitted curve in the direction sought with a large enough effect; inconclusive means small, poorly fitted or top-dose-only effect, or another doubt; inactive means no such curve, though single readings can be large; an effect the other way counts as inactive or inconclusive;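 further: IP1 builds up when IMPase is blocked and the TR-FRET signal falls; nearly all actives have a fitted effect of over 50% in size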
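CHO-M1, 2000 cells/well, 16–30 h culture; cpd + low Li+, 30 min 37C; lysis with d2-IP1/Eu-anti-IP1 Ab, 10 min RT; TR-FRET 665/620 ratio and 620 channel; AC50 via Hill.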
NPSR antagonist: neuropeptide S receptor (human) antagonism, cAMP; Q6W5P4; CHO-NPSR cells, cAMP TR-FRET, antagonist mode; Potency, µM (titrated, usually from 38.3 µM), actives largely listed as inhibitors; hit rate 1% among 220,000; AID 1461; active means well fitted curve in the direction sought with a large enough effect; inconclusive means small, poorly fitted or top-dose-only effect, or another doubt; inactive means no such curve, though single readings can be large; an effect the other way counts as inactive or inconclusive; further: nearly all actives have a fitted effect of over 50% in size
ALDH1A1 inh: ALDH1A1 (human) enzyme inhibition; Potency, µM (series often up to 75.3 µM), usual class: inhibitors; AID 1030; Purified ALDH1A1, NADH fluorescence, propionaldehyde substrate; P00352; hit rate 7.3% among 220,000
PNC inhibitor: blocks assembly of the perinucleolar compartment; PC3M PTB-GFP, PNC prevalence imaging, 16 h; active compounds read low; activity change (PNC), negative = inhibition, % at 10 µM; hit rate 3.1% among 140,000; AID 2417;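 active means readout at or below -70, meaning at least 70% loss of cells showing the perinucleolar compartment, a nuclear body marking cancer cells; inconclusive means readout between -30 and a set limit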
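Compounds are pinned in duplicate onto adhered PC3M cells stably expressing GFP-tagged PTB and incubated 16 h at 37 C. Cells are then fixed, nuclei stained with Hoechst, and PNC-positive cells counted.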
Each line names hits and unclear results; the compound was inactive in the other large screens. Unless noted, the call rests on the fitted dose curve; in most records, active means well fitted inhibition curve with a large enough effect (not every such curve was filed as active); inconclusive means small, poorly fitted or top-dose-only effect, or another doubt; inactive means no such curve, though single readings can be large or run the other way.

COc1ccc(N2C(=O)CCC(C(=O)N3CCCCC3)C2c2ccc(OC)c(OC)c2)cc1 (configuration not stated)	none
CN(C)C(CNS(=O)(=O)c1ccc(F)cc1)c1cccnc1 (configuration not stated)	none
Cc1cc(C)nc(Nc2ccc(N3CCOCC3)cc2)n1	PNC inhibitor inconclusive
Cc1ccc(-c2[nH]nc3c2C(c2ccoc2)C(C#N)=C(N)O3)cc1C (configuration not stated)	NPSR antagonist inconclusive, PNC inhibitor inconclusive
CC(C)c1ccc(S(=O)(=O)c2cc3cc(Br)ccc3oc2=O)cc1	IMPase Li inh 14µM
Cc1ccc(/C([O-])=C(/C(=S)NCc2ccccc2)[n+]2cccc(CO)c2)cc1[N+](=O)[O-]	ALDH1A1 inh 8.91µM (no result: IMPase inh, HPGD block, PNC inhibitor)
CCN1C(=O)CS/C1=C(\C#N)S(=O)(=O)c1ccccc1	none
CC(Sc1ccccn1)C(=O)Nc1ccc(S(N)(=O)=O)cc1 (configuration not stated)	PNC inhibitor -108
CCCCN(C(=O)CN1CCOCC1)c1c(N)n(CC(C)C)c(=O)[nH]c1=O	PNC inhibitor -81 (no result: HPGD block, IMPase Li inh)
CN(C)S(=O)(=O)c1cccc(NC(=O)CSc2nc3c(cc2C#N)C(=O)CC(C)(C)C3)c1	ALDH1A1 inh 1.4µM, PNC inhibitor inconclusive
Cn1c(=O)c2c(nc(CN3CCC(C(N)=O)CC3)n2Cc2ccccc2Cl)n(C)c1=O	ALDH1A1 inh 13µM, PNC inhibitor inconclusive
O=C(O)CSC1CC(=O)N(c2ccc(Cl)cc2)C1=O (configuration not stated)	ALDH1A1 inh inconclusive, PNC inhibitor inconclusive
CCOC(=O)CNS(=O)(=O)c1ccc2c3c(cccc13)C(=O)N2CC	ALDH1A1 inh inconclusive (no result: IMPase inh, HPGD block, PNC inhibitor)
CCOC(=O)CN(C(=O)CSc1nnc(-c2ccncc2)n1CCCN(C)C)c1ccccc1	ALDH1A1 inh inconclusive
CCN(CC)S(=O)(=O)c1ccc(C(=O)NCC(c2ccc(OC)cc2)N2CCOCC2)cc1 (configuration not stated)	ALDH1A1 inh 0.71µM (no result: IMPase inh, HPGD block, PNC inhibitor)
CSc1ccc2c(c1)N(CCC1CCCCN1C)c1ccccc1S2 (configuration not stated)	NPSR antagonist 13µM, PNC inhibitor -115 (no result: IMPase inh)
Oc1ccc(Cl)cc1-c1cc(-c2cccc(Br)c2)n[nH]1	HPGD block 3.2µM
O=C(NCCOc1nc(N2CCCCC2)nc(N2CCOCC2)n1)Nc1ccccc1	ALDH1A1 inh 8.9µM, PNC inhibitor -107
Cc1[nH]n(-c2ccccc2)c(=O)c1C(C[N+](=O)[O-])c1ccc(Cl)cc1 (configuration not stated)	HPGD block 28µM, ALDH1A1 inh 20µM (no result: IMPase inh)
CCOC(=O)C1CCN(c2c(NCc3ccc(C(=O)NCCOC)cc3)c(=O)c2=O)CC1	HPGD block 3.5µM
Nc1nc2ccc(C(=O)NCCOC(=O)C3CCCCC3)cc2s1	ALDH1A1 inh 10µM (no result: IMPase inh, HPGD block, PNC inhibitor)
O=C(CSCc1ccc(Cl)cc1)c1ccco1	HPGD block 22µM, ALDH1A1 inh inconclusive
COC(=O)N[C@@H](c1cccc(F)c1)[C@@H](C)[N+](=O)[O-]	none (no result: IMPase inh, NPSR antagonist, PNC inhibitor)
Cc1c(=O)n(OCc2ccccc2)c2ccccc2[n+]1[O-]	ALDH1A1 inh inconclusive
O=c1c(-c2ccco2)[n+]([O-])c2ccccc2n1OCc1ccccc1	HPGD block inconclusive, ALDH1A1 inh 22µM
CC(O)Cc1cn(CC(=O)N2CCNCC2)nn1 (configuration not stated)	none (no result: IMPase inh, HPGD block, IMPase Li inh, ALDH1A1 inh, PNC inhibitor)
Cn1cccc1/C=C1/SC(=S)N(CC(=O)O)C1=O	ALDH1A1 inh 28.2µM (no result: IMPase inh, HPGD block, PNC inhibitor)
CCS(=O)(=O)Nc1ccc(-c2nnc(SCC(=O)c3cccc(OC)c3)o2)cc1	IMPase inh inconclusive, HPGD block inconclusive, IMPase Li inh inconclusive, ALDH1A1 inh 3.2µM, PNC inhibitor inconclusive
Cc1ccnc(NC(=O)c2cc(-n3cnnc3)ccc2Cl)c1	PNC inhibitor -100
O=C(NCCSc1ccccc1)c1ccccc1	IMPase inh inconclusive
O=C(NCc1ccc(F)cc1)c1cc2c(s1)CCCC2	ALDH1A1 inh inconclusive, PNC inhibitor inconclusive
O=C(Nc1cccc(S(=O)(=O)N2CCCCCC2)c1)c1ccc2c(c1)OCO2	PNC inhibitor inconclusive (no result: IMPase inh)
Cc1ccc(/C=C/C(=O)Nc2ncc(C)s2)o1	ALDH1A1 inh inconclusive
Cc1cc(NC(=O)CCCN2C(=O)c3cccnc3C2=O)ccc1Br	none (no result: IMPase inh, HPGD block, PNC inhibitor)
O=C(O)C1C2C=CC(O2)C1C(=O)NCc1ccc(Cl)cc1 (configuration not stated)	PNC inhibitor -130.7
Cc1occc1C(=O)N/N=C/C1=C(N2CCOCC2)C(=C\c2ccc(Cl)cc2Cl)/CC1	HPGD block inconclusive, ALDH1A1 inh inconclusive (no result: IMPase inh)
